According to PubChem BioAssay AID1159580 (chemical genetic matrix, 2015):
Out of some 5,500 compounds screened, about 2,000 (36%) were called active. Inconclusive results (about 18%) are left out. No stated cut-off is given here; in the data, active means normalized growth mostly below about 0.91 (no sharp cut-off); inconclusive means no clear call, values can overlap the other calls; inactive means mostly above about 0.92. The list shows a part of the results.

Test: chemical genetic growth profiling, strain panel (AID 1159580);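 further: tested at 20 µM; growth read once vehicle control cultures reached saturation at 30 °C; 1 = growth at the plate median or of vehicle wells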
Details: S. cerevisiae deletion strains, growth OD
[1] = locus YBL105C, strain PKC1, stronger effect = lower value
[2] = locus YBR135W, strain CKS1, stronger effect = lower value
[3] = locus YBR136W, strain MEC1, stronger effect = lower value
[4] = locus YBR160W, strain CDC28, stronger effect = lower value
[5] = locus YDL017W, strain CDC7, stronger effect = lower value
[6] = locus YDL028C, strain MPS1, stronger effect = lower value
[7] = locus YDL108W, strain KIN28, stronger effect = lower value
[8] = locus YDL132W, strain cdc53, stronger effect = lower value
[9] = locus YDL214C, strain PRR2, stronger effect = lower value
[10] = locus YDR052C, strain DBF4, stronger effect = lower value
[11] = locus YDR054C, strain cdc34, stronger effect = lower value
[12] = locus YDR226W, strain ADK1, stronger effect = lower value
[13] = locus YDR477W, strain SNF1, stronger effect = lower value
[14] = locus YER123W, strain YCK3, stronger effect = lower value
[15] = locus YER133W, strain GLC7, stronger effect = lower value
[16] = locus YFL009W, strain cdc4, stronger effect = lower value
[17] = locus YFL029C, strain CAK1, stronger effect = lower value
[18] = locus YFR003C, strain YPI1, stronger effect = lower value
[19] = locus YFR019W, strain FAB1, stronger effect = lower value
[20] = locus YFR028C, strain CDC14, stronger effect = lower value
[21] = locus YGR040W, strain KSS1, stronger effect = lower value
[22] = locus YGR052W, strain FMP48, stronger effect = lower value
[23] = locus YGR092W, strain DBF2, stronger effect = lower value
[24] = locus YHR030C, strain SLT2, stronger effect = lower value
[25] = locus YHR079C, strain IRE1, stronger effect = lower value
[26] = locus YHR082C, strain KSP1, stronger effect = lower value
[27] = locus YHR205W, strain SCH9, stronger effect = lower value
[28] = locus YIL147C, strain SLN1, stronger effect = lower value
[29] = locus YJL095W, strain BCK1, stronger effect = lower value
[30] = locus YJL128C, strain PBS2, stronger effect = lower value
[31] = locus YJL157C, strain FAR1, stronger effect = lower value
[32] = locus YJR016C, strain ILV3, stronger effect = lower value
[33] = locus YJR066W, strain TOR1 (second series), stronger effect = lower value
[34] = locus YJR066W, strain TOR1, stronger effect = lower value
[35] = locus YKL067W, strain YNK1, stronger effect = lower value
[36] = locus YKL101W, strain HSL1, stronger effect = lower value
[37] = locus YKL193C, strain SDS22, stronger effect = lower value
[38] = locus YLR113W, strain HOG1, stronger effect = lower value
[39] = locus YLR133W, strain CKI1, stronger effect = lower value
[40] = locus YLR403W, strain SFP1, stronger effect = lower value
[41] = locus YML070W, strain DAK1, stronger effect = lower value
[42] = locus YMR001C, strain CDC5, stronger effect = lower value
[43] = locus YMR205C, strain PFK2 (second series), stronger effect = lower value
[44] = locus YNL006W, strain LST8, stronger effect = lower value
[45] = locus YNL020C, strain ARK1, stronger effect = lower value
[46] = locus YNL161W, strain CBK1, stronger effect = lower value
[47] = locus YNL183C, strain NPR1, stronger effect = lower value
[48] = locus YNL207W, strain RIO2, stronger effect = lower value
[49] = locus YNL222W, strain SSU72, stronger effect = lower value
[50] = locus YNL307C, strain MCK1 (second series), stronger effect = lower value
[51] = locus YOL078W, strain AVO1, stronger effect = lower value
[52] = locus YOL136C, strain PFK27, stronger effect = lower value
[53] = locus YOR061W, strain CKA2, stronger effect = lower value
[54] = locus YOR231W, strain MKK1, stronger effect = lower value
[55] = locus YOR329C, strain SCD5, stronger effect = lower value
[56] = locus YPL031C, strain PHO85, stronger effect = lower value
[57] = locus YPL153C, strain RAD53, stronger effect = lower value
[58] = locus YPL204W, strain HRR25, stronger effect = lower value
[59] = locus YPL209C, strain IPL1, stronger effect = lower value
[60] = locus YPL256C, strain CLN2, stronger effect = lower value
[61] = locus YPR111W, strain DBF20, stronger effect = lower value
[62] = strain NNK1, stronger effect = lower value
[63] = strain TSCII, stronger effect = lower value

Measured: normalized growth

Nc1ccc(Sc2ccccc2)nc1Sc1ccccc1
inactive: locus YAR019C, strain CDC15, stronger effect = lower value 0.947 | [1] 0.961 | [2] 0.957 | [3] 0.957 | [4] 0.95 | [5] 0.967 | [6] 0.942 | locus YDL101C, strain DUN1, stronger effect = lower value 0.963 | [7] 0.958 | [8] 0.958 | [9] 0.927 | [10] 0.976 | [11] 0.947 | [12] 0.957 | [13] 0.901 | [14] 0.918 | [15] 0.927 | [16] 0.938 | [17] 0.935 | [18] 0.961 | [19] 0.984 | [20] 0.94 | [21] 0.909 | [22] 0.956 | [23] 0.875 | [25] 0.893 | [26] 0.948 | [27] 0.878 | [28] 0.962 | [29] 0.859 | [30] 0.886 | [31] 0.935 | [32] 0.965 | [33] 0.896 | [34] 0.851 | locus YKL048C, strain ELM1, stronger effect = lower value 0.969 | [35] 0.908 | [36] 0.913 | [37] 0.955 | locus YKL203C, strain TOR2, stronger effect = lower value 1.01 | [39] 0.945 | [40] 0.922 | [41] 0.915 | [42] 0.956 | [43] 0.938 | locus YMR277W, strain FCP1, stronger effect = lower value 0.938 | [44] 0.958 | [45] 0.938 | [46] 0.968 | [47] 0.956 | [48] 0.951 | [49] 0.951 | [50] 0.915 | [51] 0.956 | [52] 0.921 | [53] 0.919 | locus YOR119C, strain RIO1, stronger effect = lower value 0.935 | [54] 0.883 | [55] 0.962 | [56] 0.906 | [57] 0.906 | [58] 0.903 | [59] 0.959 | locus YPR025C, strain CCL1, stronger effect = lower value 0.956 | locus YPR106W, strain ISR1, stronger effect = lower value 0.957 | [61] 0.926 | [62] 0.954 | [63] 0.945
active: [24] 0.697 | [38] 0.757 | [60] 0.85

CCOC(=O)c1cc(CC)sc1NC(=O)c1ccc([N+](=O)[O-])o1
inactive: [1] 0.959 | [2] 0.992 | [3] 0.999 | [4] 1 | [5] 1 | [6] 0.988 | [7] 0.998 | [8] 0.996 | [10] 1 | [11] 0.985 | [12] 0.985 | [16] 0.985 | [17] 0.929 | [18] 1 | [20] 0.991 | [23] 0.505 | [25] 0.727 | [28] 1 | [30] 0.938 | [32] 0.95 | [37] 0.98 | [42] 0.998 | [46] 0.987 | [48] 0.995 | [49] 0.993 | [51] 1 | [54] 0.756 | [55] 1 | [59] 0.979 | [61] 0.906 | [62] 0.995 | [63] 0.998
active: [9] 0.226 | [13] 0.327 | [14] 0.34 | [15] 0.347 | [19] 0.3 | [21] 0.43 | [22] 0.205 | [24] 0.281 | [26] 0.202 | [27] 0.153 | [29] 0.318 | [31] 0.372 | [33] 0.197 | [34] 0.212 | [35] 0.435 | [36] 0.451 | [38] 0.574 | [39] 0.18 | [40] 0.129 | [41] 0.471 | [43] 0.47 | [44] 0.507 | [45] 0.338 | [47] 0.175 | [50] 0.464 | [52] 0.378 | [53] 0.334 | [56] 0.169 | [57] 0.487 | [58] 0.464 | [60] 0.337
